# Measurements as given in the supplement of paper PMC12340641.
# Where a name gives a salt, the structure may show the parent alone.
# Key:
# [1] = target: IKZF1 (dCK*-IKZF1 fusion in HEK293FT) (UniProt Q13422); test: inhibition of IKZF1 HTRF signal (DMSO = 0%, pomalidomide 10 uM = 100%); higher = lower IKZF1 protein level; details: compound concentration: 5 uM, overnight (~20 h)
# Method in brief: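 For percent inhibition of IKZF1 signal, each plate was normalised to vehicle and to a reference degrader. Cells were HEK293FT stably expressing an IKZF1 fusion, plated at 2000/well in 384-well format and treated overnight at 37 °C with 5 μM compound, one well each. Lysates were probed overnight with a commercial HTRF total-IKZF1 antibody kit, with the 665/620 nm ratio background-subtracted and vehicle and degrader fixed at 0% and 100%.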
# HEK293FT dCK*-only = test: relative growth in counter assay (no AraC = 100%, AraC + DMSO = 0%); higher = more growth rescue independent of IKZF1; details: compound concentration: 5 uM; AraC concentration: 0.3 uM; overnight pretreatment + 4 days AraC
# Method in brief: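 HEK293FT cells carrying only an engineered kinase construct were plated at 300 per well (384-well) and given 5 μM compound 2 h later. Following overnight at 37 °C, a nucleoside suicide substrate (0.3 μM) plus medium was added for 4 days. Hoechst 33342-stained nuclei were imaged and counted on day 5, with 100% assigned to wells without suicide substrate and 0% to substrate plus vehicle on each plate.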
# HEK293FT dCK*-IKZF1 = test: relative growth recovery (pomalidomide 10 uM = 100%, DMSO = 0%); higher = more growth rescue (IKZF1 fusion degradation); details: compound concentration: 5 uM; AraC concentration: 0.3 uM; overnight pretreatment + 4 days AraC
# Method in brief: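 Means of duplicates from different days are given for growth recovery, normalised per plate against a reference degrader and vehicle. The reference degrader set the 100% level and vehicle the 0% level. HEK293FT cells stably expressing a deoxycytidine kinase–IKZF1 fusion (300/well, 384-well) received 5 μM compound 2 h after seeding and, after overnight at 37 °C, 0.3 μM of a nucleoside suicide substrate plus medium for 4 days. Nuclei stained with Hoechst 33342 were then counted by whole-well imaging on day 5.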
# IKZF1 (dCK*-IKZF1 fusion in HEK293FT), sequence (Q13422 whole entry, looked up, the tested form may be a part): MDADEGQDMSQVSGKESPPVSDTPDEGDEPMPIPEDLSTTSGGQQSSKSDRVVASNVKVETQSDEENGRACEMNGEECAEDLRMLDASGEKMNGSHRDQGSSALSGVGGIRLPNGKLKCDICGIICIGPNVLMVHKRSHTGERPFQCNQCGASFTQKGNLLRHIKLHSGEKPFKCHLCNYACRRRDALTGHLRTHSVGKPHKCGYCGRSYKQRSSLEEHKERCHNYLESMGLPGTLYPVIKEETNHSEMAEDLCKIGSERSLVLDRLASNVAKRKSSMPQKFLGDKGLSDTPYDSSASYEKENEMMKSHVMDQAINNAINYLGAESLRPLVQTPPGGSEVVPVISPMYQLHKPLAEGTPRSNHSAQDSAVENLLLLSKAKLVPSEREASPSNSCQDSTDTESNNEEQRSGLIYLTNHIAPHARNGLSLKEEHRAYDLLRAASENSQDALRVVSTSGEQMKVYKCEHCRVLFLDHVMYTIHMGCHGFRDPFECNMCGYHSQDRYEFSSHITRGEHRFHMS
SMILES,inhibition of IKZF1 HTRF signal [1],relative growth in counter assay (HEK293FT dCK*-only),relative growth recovery (HEK293FT dCK*-IKZF1)
O=S(=O)(O)CCCS(=O)(=O)O,17.9%,1.16%,-1.31%
CCOC(=O)C1=C[C@]2(CC)CCCN3CCc4c(n1c1ccccc41)[C@@H]32,-26.3%,-0.08%,3.4%
O=C(Nc1cccc(Cl)c1)Nc1ncc(CCNc2ncnc3ccsc23)s1 [SNS-314 methanesulfonate],-27%,-30.3%,-6.71%
CCCCC(=O)OCC(=O)[C@]1(O)Cc2c(O)c3c(c(O)c2[C@@H](O[C@H]2C[C@H](NC(=O)C(F)(F)F)[C@H](O)[C@H](C)O2)C1)C(=O)c1c(OC)cccc1C3=O [Valrubicin],-26.2%,-34.4%,-11.8%
O=C(OC)C1=C(C)NC(C)=C([N+]([O-])=O)[C@H]1[C@]2=CC=CC=C2C(F)(F)F,-26.8%,0.45%,-0.325%
CCN(CCCCCOCC(=O)N[C@H](C(=O)N1C[C@H](O)C[C@H]1C(=O)N[C@@H](C)c1ccc(-c2scnc2C)cc1)C(C)(C)C)CCOc1ccc(C(=O)c2c(-c3ccc(O)cc3)sc3cc(O)ccc23)cc1,3.72%,13.8%,11%
COc1ccc(Cl)cc1C(=O)NCCc1ccc(C(=O)O)cc1 [meglitinide],-37.6%,-0.23%,-1.25%
CCN(c1ccccc1)c1cc(NC)[n+](C)c(C)n1,26.3%,3.09%,-0.645%
COC(=O)C1=C(C)NC(C)=C(C(=O)OCC(C)C)C1c1ccccc1[N+](=O)[O-] (centres undefined) [Nisoldipine],-28.1%,-8.81%,-3.19%
C=C1/C(=C\C=C2/CCC[C@]3(C)[C@@H]([C@H](C)CCCC(C)(C)O)CC[C@@H]23)C[C@@H](O)C[C@@H]1O [Calcitriol],-12.4%,-0.18%,-0.98%
NC(=O)Nc1sc(-c2ccc(F)cc2)cc1C(N)=O,-33.5%,-26.8%,-9.27%
CCNC(=O)Nc1ccc(-c2nc3c(c(N4CCOC[C@@H]4C)n2)CCN(C2COC2)C3)cc1,68.5%,-31.5%,-12.3%
Oc1c(I)cc(I)c2cccnc12,-30.6%,-11.2%,-3.46%
CCOC(=O)CC(=O)N1CCSC1COc1ccccc1OC (centres undefined) [Moguisteine],-1.23%,6.33%,-0.775%
Cc1ncsc1-c1ccc(CNC(=O)[C@@H]2C[C@@H](O)CN2C(=O)[C@@H](NC(=O)COCCOCCOCCOc2ccc(-c3ccc4ncnc(Nc5ccc(OCc6cccc(F)c6)c(Cl)c5)c4c3)cc2)C(C)(C)C)cc1,13.3%,18%,4.09%
COc1ccc2nc3cc(Cl)ccc3c(Nc3cc(CN4CCCC4)c(O)c(CN4CCCC4)c3)c2n1,-32.1%,-29.1%,-10.1%
Nc1c2ccccc2nc2ccccc12,58.6%,-34.8%,-14%
Cc1ccc(S(=O)(=O)NC(=O)NN2CCCCCC2)cc1,-31.1%,0.45%,-2.75%
COc1cc(/C=C/C(=O)CC(=O)/C=C/c2ccc(O)c(OC)c2)ccc1O [Curcumin],-0.83%,-25.9%,-6.48%
Nc1ncn([C@H]2C[C@H](O)[C@@H](CO)O2)c(=O)n1 [decitabine],27.4%,-31.5%,-10.8%
O=C1CCC(N2C(=O)c3ccccc3C2=O)C(=O)N1 (centres undefined) [thalidomide],-17.1%,0.97%,1.01%
Nc1ncn([C@@H]2O[C@H](CO)[C@@H](O)[C@H]2O)c(=O)n1,-45.6%,-13.2%,-5.21%
CSc1ccc2c(c1)C(N1CCN(C)CC1)Cc1ccccc1S2 (centres undefined),-34.7%,-1.22%,-1.56%
O=C1c2c(O)ccc(O)c2C(=O)c2c(NCCNCCO)ccc(NCCNCCO)c21,5.77%,-35.5%,-13.7%
CO[C@H]1/C=C/O[C@@]2(C)Oc3c(C)c(O)c4c(O)c(cc(O)c4c3C2=O)NC(=O)/C(C)=C\C=C\[C@H](C)[C@H](O)[C@@H](C)[C@@H](O)[C@@H](C)[C@H](OC(C)=O)[C@@H]1C [Rifamycin SV Sodium],-36.7%,2.23%,0.23%
c1ccc(C(NCc2cccnc2)(c2ccccc2)c2ccccc2)cc1,-26.2%,3.05%,-0.7%
C=CCNc1c(O)cc2c(O)c1C[C@@H](C)C[C@H](OC)[C@H](O)[C@@H](C)/C=C(\C)[C@H](OC(N)=O)[C@@H](OC)/C=C\C=C(/C)C(=O)N2 [Retaspimycin (Hydrochloride)],-31%,-34.5%,-10.9%
O=C1OCCN1/N=C/c1ccc([N+](=O)[O-])o1,-32.5%,-3.23%,-3.37%
